Experimental data reported in ChEMBL document CHEMBL3988442, “University of Dundee, Small-Polar-MMV Screening Library” (2021).
In all, about 53,000 compounds went through this assay and about 900 (1.7%) showed an effect of 50% or more. Shown is part of a subset that was picked to be rich in strong results.

tested on: Mycobacterium tuberculosis; assay: Cornell - Phenotypic assay to identify agents that inhibit growth of Mycobacterium tuberculosis; assay type: functional; set-up: scale not given: direction of the effect not stated beside the values; conditions: 10 mM as filed; unlikely as a test dose

| SMILES | Percent Effect [%] |
| --- | --- |
| Cc1c(CN2CCOCC2)c(O)n(CCO)c(=O)c1C#N | -84.89 |
| Cc1noc(C)c1CN1CCC2(CC1)NC(=O)CC2c1cnn(C)c1 (stereo not given) | 47.68 |
| O=C(c1c(F)cccc1F)N1CCC[C@@H]1Cn1c(=O)oc2ccccc21 | 34.56 |
| O=C(CN1CCCC1Cn1cncn1)Nc1ccnn1C1CCCC1 (stereo not given) | 39.34 |
| CSCCC(=O)N1CCCC(c2ncc[nH]2)C1 (stereo not given) | 7.779 |
| O=c1c(S(=O)(=O)N2CCCCC2)cccn1Cc1ccccc1Cl | 9.959 |
| CCn1cc(C(=O)NCc2csc(C3CC3)n2)c(C)n1 | 26.12 |
| CC(C)Nc1cc(-c2c[nH]nc2C2CCN(C(=O)C3CC3)C2)ccn1 (stereo not given) | 31.29 |
| O=C(c1cnccn1)N1CCC(Oc2ncccc2Cl)CC1 | 13.63 |
| O=S1(=O)C[C@@H]2[C@H](C1)N(Cc1cc(Cl)cc(Cl)c1)CCN2CCO | -11.47 |
| CC(C)c1nnc(CN(C)Cc2ccccc2-c2ccccc2)o1 | 60.67 |
| CN(Cc1ccc(-n2cccn2)cc1)C(=O)CCC(F)(F)F | -2.335 |
| O=C(NCCC1COc2ccccc2O1)c1ccc(-c2cn[nH]c2)nc1 (stereo not given) | 4.189 |
| O=C(c1cc(COc2ccc3c(c2)OCO3)[nH]n1)N1CCCO1 | 80.32 |
| CCn1c(C)cc(C(=O)N2CCC(Nc3cccnn3)CC2)c1C | 7.118 |
| Cn1ccnc1-c1nc(N2CCCCC2)ncc1-c1ccccc1F | 56.75 |
| CCOCC1CN(Cc2ccncc2)Cc2nn(C)cc21.O=C(O)C(F)(F)F.O=C(O)C(F)(F)F (stereo not given) | 12.3 |
| Cc1cccc(OC2CCN(C(=O)Cn3ccc4ccccc43)CC2)n1 | 59.2 |
| COCCN1C(=O)CC[C@]12CC[C@@H](NC(=O)c1cnccn1)CC2 | 8.611 |
| Cc1nnsc1C(=O)NCCNS(=O)(=O)c1cccs1 | -32.34 |
| c1cnc(N2CCCC(c3csc(Nc4cnccn4)n3)C2)nc1 (stereo not given) | 29.09 |
| COCCN1C(=O)[C@H]2CC[C@@H]1CN(Cc1nnc(C3CC3)o1)C2 | -7.325 |

| SMILES | Percent Effect [%] |
| --- | --- |
| Cc1nc(N2CCOCC2)nc(C)c1NS(=O)(=O)c1ccccc1 | 18.03 |
| CCCc1cc(=O)[nH]c(-n2nc(C3CC3)cc2N)n1 | 107.6 |
| Cc1nn(C)cc1NC(=O)CC1CCN(C(=O)Cc2ccccc2)CC1 | -9.652 |
| COc1ccc(-c2cc(C(=O)N3N=C(C)CC3(O)C(F)(F)F)[nH]n2)cc1 (stereo not given) | -4.762 |
| Cc1c(OCC(=O)NCc2ccccc2)c(=O)ccn1C | 2.776 |
| COCc1nc(CNc2cccc(-c3ncon3)c2)cs1 | -0.7134 |
| CN(Cc1nnc(C2CC2)n1C)C1CCN(Cc2ccccc2)C1 (stereo not given) | 104.3 |
| CC(C)Oc1ncnc2c1CCN(Cc1ccco1)CC2.O=C(O)C(F)(F)F | 21.95 |
| CCn1cc(NC(=O)CN2C(=O)CC(C)(C)c3ccccc32)cn1 | 23.89 |
| OC1(CN2CCCC(Cn3cncn3)C2)CCCCC1 (stereo not given) | 2.144 |
| Cc1ccc(NC(=O)N2CCN(Cc3ccccn3)CC2)cc1Cl | -19.48 |
| CNc1cc(-c2ccc(COCCN)cc2)c2cc[nH]c2n1 | 26.91 |
| COCCN(C)CC(=O)N1C[C@@H](C)[C@](O)(C(C)C)C1 | 28.76 |
| Cc1nc(CNC2CCN(Cc3ccccc3)C2)sc1C (stereo not given) | 5.497 |
| Br.Cc1ccccc1OC1CCN(CC(=O)Nc2cnn(C)c2C)CC1 | 6.171 |
| Cc1cc(NC(=O)CN2CCCC2Cn2nc(C)nc2C)on1 (stereo not given) | 9.67 |
| Cn1cc(S(=O)(=O)N2CCC(OCCCc3ccccc3)C2)cn1 (stereo not given) | 25.94 |
| O=C(c1cc(C2CC2)[nH]n1)N1CCN(Cc2ccccc2)CC1 | 7.865 |
| N#Cc1cc2c(nc1O)CCCCC2 | -24.16 |
| O=C1C(n2nnc(-c3cccs3)n2)CCN1CC(F)(F)F (stereo not given) | 21.02 |
| Cc1cc(F)ccc1N1CCC(N2C[C@@H](CN(C)C)[C@@H](CO)C2)CC1 | 20.05 |
| CCN(CC)C(=O)c1ccc(NC(=O)CNc2ccc(Br)cc2F)cc1 | -14.15 |

| SMILES | Percent Effect [%] |
| --- | --- |
| CS(=O)(=O)c1cccc(OCC(=O)N2CCCC2c2ccc[nH]2)c1 (stereo not given) | 58.54 |
| OCC1(CC2CCCCO2)CCN(c2cnc3ccccc3n2)CC1 (stereo not given) | 107 |
| CCN(C)S(=O)(=O)N(CC)Cc1ccc2c(c1)OCO2 | 26.78 |
| O=C(c1ccco1)N1CCC(n2nc(-c3ccco3)ccc2=O)CC1 | 11.6 |
| Cc1cc(C(F)F)nn1C(C)C(=O)NCc1ncc[nH]1 (stereo not given) | 51.24 |
| Cc1nn(C)c(C)c1C1CCCN1CCCc1nc2ccccc2o1 (stereo not given) | 65.17 |
| Cc1cccc(NC2CCN(C(=O)Nc3cn[nH]c3)CC2)n1 | 5.834 |
| CC(Oc1ccccc1C(F)(F)F)C(=O)NCC(N)=O (stereo not given) | -32.94 |
| Cc1cnc(NS(=O)(=O)c2cccc(C#N)c2)s1 | -17.84 |
| Cc1ccc(-c2noc(C3CCN3C(=O)c3ccn(C)n3)n2)s1 (stereo not given) | 54.98 |
| CN1CCCC1CCNC(=O)c1ccccc1-n1cnc(CN)c1 (stereo not given) | -39.2 |
| CNC(=O)c1cc2ccccc2n1C | -0.05075 |
| Cl.Cl.O=C(CN1CCN(CC(O)C2CC2)CC1)NCc1ccc(F)cc1 (stereo not given) | 12.18 |
| CC(=O)N1CCOC(Cc2cccc(C(F)(F)F)c2)C1 (stereo not given) | 25.26 |
| COc1cccc(Cl)c1C(C(=O)O)N1CCC(Cn2cccn2)CC1 (stereo not given) | -18.71 |
| Cn1ccc(C(=O)N2CCCC(c3cc4cccnc4c(O)n3)C2)n1 (stereo not given) | -16.1 |
| CN1C(=O)CCc2cc(NS(=O)(=O)Cc3cccc(F)c3)ccc21 | 1.464 |
| O=C(C[C@@H]1COC[C@H]2CN(Cc3ccccn3)C[C@@H]12)N1CCOCC1.O=C(O)C(F)(F)F.O=C(O)C(F)(F)F | 6.339 |
| CCn1nnc(NCc2ccc(-c3ccc(Br)cc3)o2)n1 | 69.94 |
| Cc1ccccc1C1CCCN1Cc1ccc(S(=O)(=O)N(C)C)o1 (stereo not given) | 23.54 |
| CCCc1nc(N2CCCCCC2)c2c(n1)c(C)nn2CC | 68.4 |
